Results reported in paper PMC5540273 (PLoS ONE, 2017).

Test system: BLK
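Note: kd values determined as follow-up on hits from a single-replicate KINOMEscan panel screen.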

First: COc1cc2nccc(Nc3ccc(NC(=O)c4ccc(C)cc4)c(O)c3)c2cc1OC.Cl [GW440132]
Second: Cc1ccc(C(=O)Nc2ccc(Nc3ccnc4cc(-c5ccccn5)ccc34)cc2O)cc1.Cl [GW440146]
The Kd of the first is 3.7-fold higher: 230 nM for the first, 63 nM for the second.

For `Cl.NC(=O)c1cccc(Nc2nccc(Nc3ccc(Oc4cccc(Cl)c4)c(Cl)c3)n2)c1` [GW659008], the Kd was 2600 nM.

Test system: BRAF

Compared with `CC(=O)Nc1nc2cnc(Nc3cc(NC(=O)c4cccc(CCC#N)c4)ccc3C)nc2s1`, `Cc1cccc(-c2nc(-c3ccc(S(C)(=O)=O)cc3)sc2-c2ccnc(NCCc3ccccc3)c2)c1` is lower in Kd: > 10000 nM for the first, 81 nM for the second.

`CN(C)CCN(C)C(=O)c1cc(-c2ccncc2)c(-c2ccc(Cl)c(O)c2)o1.Cl.Cl` [SB-710397] and `COC(=O)c1c(-c2ccccc2)c2cc(OC)ccc2c(=O)n1Cc1ccccc1` are within 1.5-fold of each other in Kd: 45 nM for the first, 61 nM for the second.

`Cl.O=C(Nc1cccc(-c2nn3ncccc3c2-c2ccnc(Nc3cccnc3)n2)c1)c1c(F)cccc1F` [GSK312879] and `COC(=O)c1c(-c2ccccc2)c2cc(C(=O)O)ccc2c(=O)n1Cc1ccccc1` are within 1.5-fold of each other in Kd: 62 nM for the first, 50 nM for the second.

Test system: BRSK1

Compared with `O=C(Nc1n[nH]c2nc(-c3nccs3)c(Br)cc12)C1CCCC1` [SB-742609], `O=C(Nc1n[nH]c2nc(-c3nccs3)c(Br)cc12)C1CC1` [SB-742251] is 1.9-fold lower in Kd: 430 nM for the first, 230 nM for the second. The second binds more tightly here.

`Cc1ccc(NC(=O)Nc2cc(C(C)(C)C)nn2-c2ccccc2)cc1` [GSK1014915] and `Cc1ccc(NC(=O)Nc2cccc(Cl)c2)cc1-c1ccc(C(=O)Nc2ccncc2)cc1` [GSK1398468] cannot be ordered by Kd: > 10000 nM for the first, > 10000 nM for the second.

`CCn1c(-c2ccccn2)nc2cnccc21` [SB-736398] and `CS(=O)(=O)c1ccc(-c2c(-c3ncn[nH]3)sc(N3CCOCC3)c2C#N)cc1` cannot be ordered by Kd: > 10000 nM for the first, > 10000 nM for the second.

Test system: BRSK2

Compared with `O=C(Nc1n[nH]c2nc(-c3nccs3)c(Br)cc12)C1CCCC1` [SB-742609], `O=C(Nc1n[nH]c2nc(-c3nccs3)c(Br)cc12)C1CC1` [SB-742251] is 2.4-fold lower in Kd: 330 nM for the first, 140 nM for the second. The second binds more tightly here.

For `COc1ccccc1CNC(=O)c1cc(C(=O)c2ccccc2C)c[nH]1` [GSK364507], the Kd was > 10000 nM.
